Assay results taken from PubChem BioAssay (Tox21).
Records with an inconclusive call do not appear. A call without a number means that no potency is given here. Calls of active or inactive are those of the source. Unless noted, calls come from the whole dose curve; as a rule, active = well fitted curve in the direction sought with a large enough effect in the repeat runs; inconclusive = weak or mixed curves; inactive = no such curve, though single readings can be large; an effect the other way counts as inactive or inconclusive.

What was measured:
[1] = A CellTox Green Cytotoxicity Assay to monitor cytotoxicity in HepG2 cells - 8 hour (AID 1224890); note: nearly all actives have a fitted effect of over 45% in size; note: potency is the fitted concentration of half-maximal effect
In short: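 Cytotoxicity was tracked as dead-cell DNA fluorescence in HepG2 cells treated with test compounds at 37 C; each time-point value comes from one kinetic series spanning 0, 8, 16, 24, 32 and 40 h.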

[2] = qHTS assay to identify small molecule antagonists of the estrogen receptor alpha (ER-alpha) signaling pathway using the BG1 cell line in the presence of 0.1 nM 17-beta-estradiol - cell viability counter screen (AID 1259241); note: nearly all actives have a fitted effect of over 40% in size; note: potency is the fitted concentration of half-maximal effect
In short: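 Estradiol-stimulated (0.1 nM) VM7Luc4E2 cells exposed to compounds 22 hr; viability measured by fluorescence of cleaved CellTiter-Fluor substrate after 30 min.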

[3] = qHTS assay to identify small molecule antagonists of the androgen receptor (AR) signaling pathway using the MDA cell line in the presence of 0.5 nM R1881 - cell viability counter screen (AID 1259242); note: nearly all actives have a fitted effect of over 45% in size; note: potency is the fitted concentration of half-maximal effect
In short: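 Cells seeded at 3,000/well and allowed 5 hr at 37C, 0% CO2 before compound transfer and R1881 (0.5 nM final) addition; 16 hr later, live-cell protease fluorescence indicated cytotoxicity.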

[4] = target: Androgen receptor (Homo sapiens) (UniProt P10275); experiment: qHTS assay to identify small molecule antagonists of the androgen receptor (AR) signaling pathway using the MDA cell line in the presence of 0.5 nM R1881 (AID 1259243); note: nearly all actives have a fitted effect of over 50% in size; note: potency is the fitted concentration of half-maximal effect
Chain of Androgen receptor (Homo sapiens) (P10275 whole entry, looked up): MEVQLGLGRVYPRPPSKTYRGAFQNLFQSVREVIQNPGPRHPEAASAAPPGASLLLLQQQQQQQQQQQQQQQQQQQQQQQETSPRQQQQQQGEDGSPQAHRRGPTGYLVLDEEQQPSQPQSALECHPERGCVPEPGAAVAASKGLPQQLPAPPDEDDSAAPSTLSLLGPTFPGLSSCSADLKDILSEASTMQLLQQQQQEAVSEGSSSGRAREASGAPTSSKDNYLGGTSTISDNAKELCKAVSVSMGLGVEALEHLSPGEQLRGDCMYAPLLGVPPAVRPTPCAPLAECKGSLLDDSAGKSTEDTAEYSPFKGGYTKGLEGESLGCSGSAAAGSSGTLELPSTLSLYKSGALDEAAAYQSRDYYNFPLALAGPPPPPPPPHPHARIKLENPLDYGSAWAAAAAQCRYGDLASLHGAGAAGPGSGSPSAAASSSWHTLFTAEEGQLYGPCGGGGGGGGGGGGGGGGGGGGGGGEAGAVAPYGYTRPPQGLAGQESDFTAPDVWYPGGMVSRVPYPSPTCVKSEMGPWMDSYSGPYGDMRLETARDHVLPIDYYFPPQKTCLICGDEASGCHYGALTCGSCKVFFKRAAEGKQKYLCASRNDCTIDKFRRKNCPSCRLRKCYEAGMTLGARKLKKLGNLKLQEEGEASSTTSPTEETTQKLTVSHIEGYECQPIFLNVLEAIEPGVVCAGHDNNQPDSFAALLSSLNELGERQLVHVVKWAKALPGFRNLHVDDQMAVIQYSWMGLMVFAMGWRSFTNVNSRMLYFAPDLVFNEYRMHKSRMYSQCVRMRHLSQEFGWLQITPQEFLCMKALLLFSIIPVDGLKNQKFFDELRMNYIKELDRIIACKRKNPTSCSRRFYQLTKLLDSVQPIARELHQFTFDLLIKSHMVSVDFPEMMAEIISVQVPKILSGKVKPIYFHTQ
In short: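 Luminescence from an AR/GR-responsive MMTV-luciferase construct in MDA-kb2 breast carcinoma cells, read 30 min after ONE-Glo, following 16 hr co-treatment with compounds and 0.5 nM R1881.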

[5] = target: Estrogen receptor (Homo sapiens) (UniProt P03372); experiment: qHTS assay to identify small molecule antagonists of the estrogen receptor alpha (ER-alpha) signaling pathway using the BG1 cell line in the presence of 0.1 nM 17-beta-estradiol (AID 1259244); note: nearly all actives have a fitted effect of over 50% in size; note: potency is the fitted concentration of half-maximal effect
Chain of Estrogen receptor (Homo sapiens) (P03372 whole entry, looked up): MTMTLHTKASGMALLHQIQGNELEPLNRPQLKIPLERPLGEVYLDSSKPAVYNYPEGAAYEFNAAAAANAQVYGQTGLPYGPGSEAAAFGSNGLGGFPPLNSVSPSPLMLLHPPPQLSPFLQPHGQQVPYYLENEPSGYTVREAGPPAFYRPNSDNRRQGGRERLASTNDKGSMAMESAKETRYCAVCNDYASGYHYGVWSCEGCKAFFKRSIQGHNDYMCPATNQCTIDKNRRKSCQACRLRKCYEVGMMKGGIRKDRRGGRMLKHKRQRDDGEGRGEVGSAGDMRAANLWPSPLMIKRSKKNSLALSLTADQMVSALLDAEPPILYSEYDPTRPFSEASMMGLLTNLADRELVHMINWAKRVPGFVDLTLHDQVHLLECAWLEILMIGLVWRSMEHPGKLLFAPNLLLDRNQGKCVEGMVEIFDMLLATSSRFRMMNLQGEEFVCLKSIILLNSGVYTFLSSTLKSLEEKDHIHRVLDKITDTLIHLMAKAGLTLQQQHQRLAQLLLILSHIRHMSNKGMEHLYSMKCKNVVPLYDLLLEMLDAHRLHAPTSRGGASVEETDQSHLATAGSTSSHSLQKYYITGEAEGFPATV
In short: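 Luciferase signal from VM7Luc4E2 ERE-reporter cells, co-dosed with test compound and 0.1 nM final 17beta-estradiol for 22 h, read with ONE-Glo.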

[6] = qHTS assay to identify small molecule HDAC inhibitors (AID 1259364); note: potency is the fitted concentration of half-maximal effect;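 note: wild-type HCT-116 cells with endogenous class I/II HDAC activity; nearly all actives have a fitted effect of over 45% in size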
In short: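 HCT-116 wt cells, 1,500/well, overnight attach. Compounds (DMSO) 2 h, 37 °C. HDAC-Glo I/II, 30 min RT. Luminescence.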

[7] = qHTS assay to identify small molecule HDAC inhibitors - cell viability counter screen (AID 1259365); note: series mostly up to about 92 µM; nearly all actives have a fitted effect of over 50% in size
In short: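 After overnight seeding at 1,500 cells per well, wild-type HCT-116 cultures took up compounds in DMSO for 2hr at 37 C. Viable cell content came from luminescence with CellTiter-Glo.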

[8] = qHTS assay to identify small molecule agonists of the sonic hedgehog signaling (Shh) pathway - cell viability counter screen (AID 1259366); note: nearly all actives have a fitted effect of over 50% in size; note: potency is the fitted concentration of half-maximal effect
In short: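 Same-well cytotoxicity read. Gli1-Luc reporter 3T3 cells; compounds 24hr, 37C/5% CO2; CellTiter-Fluor fluorescence.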

[9] = qHTS assay to identify small molecule antagonists of the sonic hedgehog signaling (Shh) pathway - cell viability counter screen (AID 1259367); note: nearly all actives have a fitted effect of over 55% in size; note: potency is the fitted concentration of half-maximal effect
In short: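 Tox21 library chemicals were tested on a Gli1-Luc NIH/3T3 clone (2,000 cells/well) stimulated by conditioned medium; viability was quantified as fluorescence from CellTiter-Fluor reagent added at 23 hr.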

[10] = qHTS assay to identify small molecule agonists of the sonic hedgehog signaling (Shh) pathway (AID 1259368; calls by dose curve;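 note: NIH/3T3-derived 3T3Gli1-Luc cells carrying a stable Gli1-driven firefly luciferase reporter; series mostly up to about 92 µM; nearly all actives have a fitted effect of over 15% in size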)
In short: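 Following a 24 hr incubation with DMSO-dissolved compounds at 37 C, 5% CO2, Gli1-Luc NIH/3T3-derived cells received luciferase reagent for 30 min at room temperature prior to luminescence measurement.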

[11] = qHTS assay to identify small molecule antagonists of the sonic hedgehog signaling (Shh) pathway (AID 1259369; calls by dose curve; note: nearly all actives have a fitted effect of over 45% in size; note: potency is the fitted concentration of half-maximal effect)
In short: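 Read-out is luminescence from a firefly luciferase gene controlled by the Gli1 response element, in 3T3Gli1-Luc cells pre-incubated 4hr then exposed to compounds and conditioned medium for 24hr.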

[12] = target: Estrogen receptor beta (Homo sapiens) (UniProt Q92731); experiment: qHTS assay to identify small molecule antagonists of the estrogen receptor beta (ER-beta) signaling pathway (AID 1259378; active = well fitted inhibition curve with a large enough effect in the signal ratio in the repeat runs, not every such curve was filed as active; the % refers to the signal ratio)
Chain of Estrogen receptor beta (Homo sapiens) (Q92731 whole entry, looked up): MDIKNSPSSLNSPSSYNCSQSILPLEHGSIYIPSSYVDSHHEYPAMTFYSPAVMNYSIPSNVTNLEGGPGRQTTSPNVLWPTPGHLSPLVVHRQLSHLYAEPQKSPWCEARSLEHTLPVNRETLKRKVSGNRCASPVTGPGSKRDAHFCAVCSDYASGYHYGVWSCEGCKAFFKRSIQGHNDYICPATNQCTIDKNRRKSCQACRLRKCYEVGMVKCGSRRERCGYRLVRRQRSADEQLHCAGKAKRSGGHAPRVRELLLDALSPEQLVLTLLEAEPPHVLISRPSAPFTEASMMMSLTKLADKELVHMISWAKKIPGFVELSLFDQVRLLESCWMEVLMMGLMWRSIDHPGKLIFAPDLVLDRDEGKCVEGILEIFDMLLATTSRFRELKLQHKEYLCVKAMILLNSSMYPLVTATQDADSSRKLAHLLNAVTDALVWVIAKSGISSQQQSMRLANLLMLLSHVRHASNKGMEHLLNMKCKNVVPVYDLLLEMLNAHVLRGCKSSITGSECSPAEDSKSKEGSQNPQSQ
In short: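 ER-beta-UAS-bla HEK293T cells in 2% charcoal-stripped FBS medium treated with compound plus 1nM final 17-beta-estradiol for 16 hr at 37C. Beta-lactamase reporter read by FRET substrate fluorescence after 2 hours at room temperature.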

[13] = qHTS assay to identify small molecule agonists of the androgen receptor (AR) signaling pathway in the presence of an antagonist - cell viability counter screen (AID 1259379); note: nearly all actives have a fitted effect of over 25% in size; note: potency is the fitted concentration of half-maximal effect
In short: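 Each compound was tested at 15 concentrations on MDA-kb2 cells in the presence of 3.0uM nilutamide. Viability was measured by CellTiter-Fluor fluorescence after a 16 hr incubation at 37C in a CO2-free atmosphere.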

[14] = target: Androgen receptor (Homo sapiens) (UniProt P10275); experiment: qHTS assay to identify small molecule agonists of the androgen receptor (AR) signaling pathway in the presence of an antagonist (AID 1259381; calls by dose curve; note: nearly all actives have a fitted effect of over 15% in size; note: potency is the fitted concentration of half-maximal effect)
In short: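 Plated MDA-kb2 cells (3,000/well) were pre-incubated 5hr, given nilutamide (3.0uM final) or buffer, then dosed with compounds in DMSO at 15 concentrations. Luciferase activity was quantified by luminescence after 16hr at 37C.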

[15] = qHTS assay to identify small molecule antagonists of the estrogen receptor beta (ER-beta) signaling pathway - cell viability counter screen (AID 1259382); note: series mostly up to about 92 µM; nearly all actives have a fitted effect of over 55% in size
In short: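 CellTiter-Glo ATP luminescence measured after the LiveBLAzer read in the same wells; ER-beta-UAS-bla HEK293T cells, 16 hr compound treatment with 1nM 17-beta-estradiol agonist at 37C, 5% CO2.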

[16] = qHTS assay to identify small molecule agonists or antagonists of the thyroid stimulating hormone receptor (TSHR) signaling pathway - wild type cell line counter screen (AID 1259384; calls by dose curve)
In short: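 Wild-type Hek293 cells, 800/well, 18 h at 37C, then compound with Ro20-1724 for 30 min RT. cAMP by HTRF (cAMP-d2/anti-cAMP cryptate), 1 h RT, fluorescence read. 15 concentrations, triplicates.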

[17] = qHTS assay to identify small molecule phospholipidosis (PLD) inducers (AID 1259344; active = well fitted curve in the direction sought with a large enough effect; an effect the other way counts as inactive or inconclusive)
In short: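 Image-based: LipidTOX Red pit count/intensity per well and per cell; HepG2, 24 h compound at 37 C, PFA fixation, Hoechst counterstain.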

[18] = qHTS assay to identify small molecule agonists of the estrogen receptor beta (ER-beta) signaling pathway - cell viability counter screen (AID 1259380); note: nearly all actives have a fitted effect of over 30% in size; note: potency is the fitted concentration of half-maximal effect
In short: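 Compounds dissolved in DMSO were pin-transferred onto ER-beta-UAS-bla HEK293T cells that had settled 6 hr, and exposure ran 16 hr at 37C. Following the reporter read, CellTiter-Glo luminescence after 30 min at room temperature indicated cytotoxicity.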

[19] = target: Estrogen receptor (Homo sapiens) (UniProt P03372); experiment: qHTS assay to identify small molecule agonists of the estrogen receptor alpha (ER-alpha) signaling pathway in the presence of an antagonist (AID 1259383; calls by dose curve; note: top concentration of the series differs between compounds; nearly all actives have a fitted effect of over 15% in size)
In short: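 Luminescent ERE-luciferase reporter, VM7Luc4E2 cells (endogenous ER-alpha); 10.0nM ICI-182,780 final; 15-point compound titration; 22hr at 37C; ONE-Glo, 30min RT.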

[20] = target: Estrogen receptor beta (Homo sapiens) (UniProt Q92731); experiment: qHTS assay to identify small molecule agonists of the estrogen receptor beta (ER-beta) signaling pathway (AID 1259377; active = well fitted activation curve with a large enough effect in the signal ratio in the repeat runs, not every such curve was filed as active; the % refers to the signal ratio)
In short: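 Read-out: beta-lactamase FRET fluorescence. Cell line: ER-beta-UAS-bla HEK293T in 2% charcoal-stripped FBS. Exposure: 16 hr at 37C. Substrate step: 2 h at room temperature.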

Row | Structure (SMILES) | Potency [1] | Potency [2] | Potency [3] | Potency [4] | Potency [5] | Potency [6] | Potency [7] | Potency [8] | Potency [9] | Potency [10] | Potency [11] | Potency [12] | Potency [13] | Potency [14] | Potency [15] | outcome [16] | outcome [17] | Potency [18] | Potency [19] | Potency [20]
1 | N#CCC#N | inactive | inactive | inactive | 10.9 µM (active) | inactive | inactive | inactive | inactive | inactive | inactive | inactive | inactive | inactive | inactive | inactive | inactive | – | – | – | –
2 | CC(=O)NC1CCSC1=O (configuration not stated) | inactive | inactive | inactive | inactive | inactive | inactive | inactive | inactive | inactive | inactive | inactive | – | inactive | inactive | inactive | inactive | inactive | inactive | inactive | –
3 | COC(C)(C)CCC[C@H](C)C/C=C/C(C)=C/C(=O)OC(C)C | inactive | inactive | inactive | inactive | – | – | inactive | inactive | inactive | inactive | inactive | inactive | inactive | inactive | inactive | inactive | – | inactive | – | inactive
4 | CCO[C@H]1O[C@@H]2OC3(C)CC[C@H]4[C@H](C)CC[C@@H]([C@H]1C)[C@@]24OO3 | inactive | inactive | inactive | 10.6 µM (active) | inactive | inactive | inactive | inactive | inactive | inactive | inactive | inactive | inactive | inactive | inactive | – | – | inactive | – | inactive
5 | II | 38.9 µM (active) | inactive | inactive | inactive | – | – | inactive | inactive | inactive | inactive | inactive | – | – | inactive | – | – | – | – | inactive | –
6 | C=CC(=O)NCNC(=O)C=C | inactive | inactive | inactive | inactive | inactive | – | inactive | – | inactive | inactive | – | – | – | 48.6 µM (active) | inactive | inactive | inactive | – | – | –
7 | ClCc1cccc(Cl)c1 | inactive | inactive | inactive | inactive | inactive | inactive | inactive | inactive | inactive | inactive | inactive | inactive | inactive | inactive | inactive | inactive | – | inactive | inactive | inactive
8 | Cc1cc(=O)[nH]o1 | inactive | inactive | inactive | inactive | inactive | inactive | inactive | inactive | inactive | inactive | inactive | inactive | inactive | inactive | inactive | inactive | – | inactive | inactive | inactive
9 | O=S1(=O)OC(c2cc(Br)c(O)c(Br)c2)(c2cc(Br)c(O)c(Br)c2)c2ccccc21 | inactive | 14.1 µM (active) | 22.3 µM (active) | 5.6 µM (active) | 17.7 µM (active) | 3.97 µM (active) | – | 14.1 µM (active) | 15.8 µM (active) | – | 7.05 µM (active) | – | 25 µM (active) | inactive | – | – | – | 31.5 µM (active) | inactive | –
10 | Cn1sc(Cl)cc1=O | inactive | inactive | inactive | – | inactive | inactive | inactive | inactive | inactive | inactive | inactive | inactive | inactive | – | inactive | inactive | inactive | inactive | inactive | inactive
11 | COc1cc(CC(C)N)cc2c1OCO2 (configuration not stated) | inactive | inactive | inactive | – | inactive | inactive | inactive | inactive | inactive | inactive | inactive | inactive | inactive | – | inactive | inactive | inactive | inactive | inactive | inactive
12 | O=C(NC(=O)c1c(F)cccc1F)Nc1cc(Cl)c(Oc2ncc(C(F)(F)F)cc2Cl)c(Cl)c1 | inactive | inactive | inactive | 26.1 µM (active) | 29.3 µM (active) | inactive | inactive | inactive | inactive | inactive | 23.3 µM (active) | – | – | inactive | inactive | inactive | – | – | – | inactive
13 | CC1Sc2c(C(=O)O)c(=O)c3cc(F)c(N4CCNCC4)cc3n21 (configuration not stated) | inactive | inactive | inactive | inactive | inactive | inactive | inactive | inactive | inactive | inactive | inactive | – | – | inactive | inactive | inactive | – | inactive | inactive | inactive
14 | Brc1ccccc1 | inactive | inactive | inactive | inactive | inactive | inactive | inactive | inactive | inactive | inactive | inactive | inactive | inactive | inactive | inactive | inactive | – | inactive | – | inactive
